# Results from ChEMBL document CHEMBL3433997, “St. Jude Leishmania screening dataset” (2016).
# Biological target: Solute carrier family 2, facilitated glucose transporter member 1 (Homo sapiens) (UniProt P11166)
# Assay: ST_JUDE_LEISH: Cytotoxicity at 2uM final concentration against transgenic Leishmania Mexicana promastigotes LmGLUT1 that are glucose transport deficient and complemented with the human glucose transporter GLUT1. Activity is measured by DNA content using SYBR green in vitro
# Format: functional
# Sequence of Solute carrier family 2, facilitated glucose transporter member 1 (Homo sapiens) (P11166 whole entry): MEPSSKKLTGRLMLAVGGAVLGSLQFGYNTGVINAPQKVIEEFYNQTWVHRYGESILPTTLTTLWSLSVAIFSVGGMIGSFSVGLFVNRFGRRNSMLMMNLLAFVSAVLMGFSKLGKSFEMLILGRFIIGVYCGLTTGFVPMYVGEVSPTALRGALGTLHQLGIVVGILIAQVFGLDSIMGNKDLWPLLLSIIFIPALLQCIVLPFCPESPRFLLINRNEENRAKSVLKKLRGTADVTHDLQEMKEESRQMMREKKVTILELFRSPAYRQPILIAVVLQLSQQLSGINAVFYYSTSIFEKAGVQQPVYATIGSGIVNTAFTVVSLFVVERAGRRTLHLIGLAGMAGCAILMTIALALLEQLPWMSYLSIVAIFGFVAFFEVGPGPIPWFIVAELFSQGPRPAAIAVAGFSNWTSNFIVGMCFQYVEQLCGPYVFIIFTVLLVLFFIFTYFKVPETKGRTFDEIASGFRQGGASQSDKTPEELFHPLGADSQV
row,SMILES,inhibition
1,Cc1ccccc1C1CCN(C2CCC(NC(=O)/C=C/c3c(F)ccc(F)c3F)CC2)CC1 (stereo not given),2.52%
2,COc1ccc2ncc(Cl)c(CCN3CCC(NCc4ccc5c(n4)NC(=O)CS5)CC3)c2c1,7.16%
3,CCOc1ccccc1CCNCC1CCN(CC2CCCCC2)CC1,1.97%
4,CC1(C)Cc2c([nH]c3ccccc23)C(CCCCCCCCC2=NC(C)(C)Cc3c2[nH]c2ccccc32)=N1,8.46%
5,Cc1[nH]c(C)c(-c2ccc(Oc3ccccc3)cc2)c(=O)c1Br,1.44%
6,O=C(/C=C/c1ccc(Cl)c(Cl)c1)NCCCCCN1CCCC(C(=O)Nc2ccc(Cl)c(Cl)c2)C1 (stereo not given),-0.31%
7,CCCCOc1ccc(-n2c(Nc3ccccc3)nc3cc(S(N)(=O)=O)ccc32)cc1,11.4%
8,CC[C@H]1CN(CCCC(=O)c2ccccc2)CC[C@H]1CCCc1ccnc2ccc(OC(=O)c3ccccc3)cc12,4.64%
9,c1ccc(CN2CCc3cc4nccc(N5CCNCC5)c4cc32)cc1,-3.94%
10,COc1ccc2c(c1)Nc1ccc(Cl)cc1C2N (stereo not given),3.78%
11,O=C(/C=C/c1ccc(Cl)c(Cl)c1)N1CCN(C(=O)Nc2ccc(F)c(Cl)c2)CC1,9.87%
12,COc1cc(NC2CCCC(NCc3cn(S(=O)(=O)c4ccccc4)c4ccccc34)C2)nc2ccccc12 (stereo not given),1.09%
13,O=C1C2C(c3ccc(Cl)c(Cl)c3)N3CC(OCc4ccccc4)CC3(C(=O)O)C2C(=O)N1c1ccc(Br)cc1 (stereo not given),4.62%
14,CNC(=O)c1ccccc1Nc1nc(Nc2ccc(N3CCOCC3)cc2)ncc1Cl,77.2%
15,Nc1nc2c(ncn2COC2COP(=O)(O)OC2)c(=O)[nH]1 (stereo not given),12.2%
16,COc1ccc(-c2cccc(CNCc3ccc(F)cc3)c2)cc1S(=O)(=O)NCCN1CCCC1,7.5%
17,CCN1CCN(Cc2ccc3nc(-c4cc(C)n(Cc5cc(Cl)ccc5OCc5ccccc5)n4)[nH]c3c2)CC1,3.5%
18,Cc1ccc(OC2CCN(CCCCC3(C)C(=O)Nc4ccccc43)CC2)cc1 (stereo not given),4.24%
19,CN1CCC(Oc2cc(NC(=O)Nc3ccc(-c4ccncc4)c(Cl)c3)ccc2Cl)CC1,16%
20,Cc1cc(N(C)C2CCN(C)C2)nc(Nc2ccccc2Cl)n1 (stereo not given),1.12%

row,SMILES,inhibition
1,CN(C)c1ccc2c(c1)Sc1cc(N(C)C)ccc1N2C(=O)c1cccc(C(=O)O)c1,-1.08%
2,O=C(Nc1ccc(Br)c(Cl)c1)c1cc([N+](=O)[O-])cc2cn[nH]c12,-0.11%
3,Cc1[nH]c(C)c(-c2ccc(OCCCc3ccccn3)cc2)c(=O)c1Br,8.98%
4,COc1ccc2[nH]ccc(=NN=Cc3ccccc3)c2c1,13.5%
5,CC(ON1C(N)=NC(N)=NC1(C)C)c1ccccc1 (stereo not given),5.91%
6,CNc1c2c(nc3ccc(NC(=O)CCCCCCc4ccccc4)cc13)CCCC2,5.72%
7,Nc1ccc(Oc2ccc(Cc3cnc(N)nc3N)cc2)cc1,3.93%
8,O=C(Nc1cccc(CN2CCCN(Cc3cccc(Cl)c3)CC2)c1)c1ccc(Cl)c(Cl)c1,1.69%
9,COc1ccc2c(c1CCNCCCCNCCc1c(OC)ccc3c1CCCC3)CCCC2,47.3%
10,Cc1cc(O)c(-c2cccc(Oc3ccc(Cl)cc3)c2)c(C)n1,-1.02%
11,Cc1ccc2[nH]c3c(NCCCN(C)C)ncnc3c2c1,-1.63%
12,COc1c(C2CCN(CCCCNC(=O)c3cc(-c4ccc(Cl)cc4)sc3C)CC2)ccc2c1CCCC2,0.21%
13,CCN1CCC(N(Cc2ccc(-c3ccc(C(F)(F)F)s3)cc2)C(=O)Cn2c(CCc3cccc(F)c3F)nc(=O)c3ccccc32)CC1,6.57%
14,CN(C)c1ccc(-c2nnc(Sc3ccc(C#N)c([N+](=O)[O-])c3)n2Cc2ccco2)cc1,3.82%
15,Cc1cc(C(=O)NCc2ccc(-c3c(C)noc3C)cc2)n(-c2ccc(Cl)cc2)n1,8.7%
16,Cc1ccoc1C(=O)Nc1cccc(-c2cccc(-c3nc4cc(C(F)(F)F)ccc4[nH]3)c2)c1,3.75%
17,O=C(Cc1ccc[n+]([O-])c1)Nc1cccc(-c2cccc(-c3nc4cc(F)ccc4[nH]3)c2)c1,1.61%
18,O=C(/C=C/c1cccc(Br)c1)NCCCCCN1CCC(c2c[nH]c3ccccc23)CC1,3.71%
19,COc1cccc2c(N/N=C/c3ccccc3[N+](=O)[O-])cc(C)nc12,0.15%
20,Cc1c2c(nn1-c1ccccc1)C(c1ccccc1)N(c1ccccc1)C2=O (stereo not given),-0.43%

# Biological target: Hexose transporter 1 (Plasmodium falciparum) (UniProt O97467)
# Assay: ST_JUDE_LEISH: Cytotoxicity at 2uM final concentration against transgenic Leishmania Mexicana promastigotes LmPfHT that are glucose transport deficient and complemented with the Plasmodium falciparum hexose transporter. Activity is measured by DNA content using SYBR green in vitro
# Format: functional
row,SMILES,inhibition
1,Cc1ccccc1C1CCN(C2CCC(NC(=O)/C=C/c3c(F)ccc(F)c3F)CC2)CC1 (stereo not given),2.75%
2,COc1ccc2ncc(Cl)c(CCN3CCC(NCc4ccc5c(n4)NC(=O)CS5)CC3)c2c1,11%
3,CCOc1ccccc1CCNCC1CCN(CC2CCCCC2)CC1,-2.9%
4,CC1(C)Cc2c([nH]c3ccccc23)C(CCCCCCCCC2=NC(C)(C)Cc3c2[nH]c2ccccc32)=N1,6.32%
5,Cc1[nH]c(C)c(-c2ccc(Oc3ccccc3)cc2)c(=O)c1Br,1.17%
6,O=C(/C=C/c1ccc(Cl)c(Cl)c1)NCCCCCN1CCCC(C(=O)Nc2ccc(Cl)c(Cl)c2)C1 (stereo not given),-1.19%
7,CCCCOc1ccc(-n2c(Nc3ccccc3)nc3cc(S(N)(=O)=O)ccc32)cc1,8.64%
8,CC[C@H]1CN(CCCC(=O)c2ccccc2)CC[C@H]1CCCc1ccnc2ccc(OC(=O)c3ccccc3)cc12,5.86%
9,c1ccc(CN2CCc3cc4nccc(N5CCNCC5)c4cc32)cc1,-1.76%
10,COc1ccc2c(c1)Nc1ccc(Cl)cc1C2N (stereo not given),1.62%
11,O=C(/C=C/c1ccc(Cl)c(Cl)c1)N1CCN(C(=O)Nc2ccc(F)c(Cl)c2)CC1,8.92%
12,COc1cc(NC2CCCC(NCc3cn(S(=O)(=O)c4ccccc4)c4ccccc34)C2)nc2ccccc12 (stereo not given),2.28%
13,O=C1C2C(c3ccc(Cl)c(Cl)c3)N3CC(OCc4ccccc4)CC3(C(=O)O)C2C(=O)N1c1ccc(Br)cc1 (stereo not given),4.75%
14,CNC(=O)c1ccccc1Nc1nc(Nc2ccc(N3CCOCC3)cc2)ncc1Cl,84.9%
15,Nc1nc2c(ncn2COC2COP(=O)(O)OC2)c(=O)[nH]1 (stereo not given),12%
16,COc1ccc(-c2cccc(CNCc3ccc(F)cc3)c2)cc1S(=O)(=O)NCCN1CCCC1,8.55%
17,CCN1CCN(Cc2ccc3nc(-c4cc(C)n(Cc5cc(Cl)ccc5OCc5ccccc5)n4)[nH]c3c2)CC1,3.38%
18,Cc1ccc(OC2CCN(CCCCC3(C)C(=O)Nc4ccccc43)CC2)cc1 (stereo not given),15.1%
19,CN1CCC(Oc2cc(NC(=O)Nc3ccc(-c4ccncc4)c(Cl)c3)ccc2Cl)CC1,13.7%
20,Cc1cc(N(C)C2CCN(C)C2)nc(Nc2ccccc2Cl)n1 (stereo not given),2.69%

row,SMILES,inhibition
1,CN(C)c1ccc2c(c1)Sc1cc(N(C)C)ccc1N2C(=O)c1cccc(C(=O)O)c1,-0.19%
2,O=C(Nc1ccc(Br)c(Cl)c1)c1cc([N+](=O)[O-])cc2cn[nH]c12,-0.77%
3,Cc1[nH]c(C)c(-c2ccc(OCCCc3ccccn3)cc2)c(=O)c1Br,6.12%
4,COc1ccc2[nH]ccc(=NN=Cc3ccccc3)c2c1,9.86%
5,CC(ON1C(N)=NC(N)=NC1(C)C)c1ccccc1 (stereo not given),4.22%
6,CNc1c2c(nc3ccc(NC(=O)CCCCCCc4ccccc4)cc13)CCCC2,8.7%
7,Nc1ccc(Oc2ccc(Cc3cnc(N)nc3N)cc2)cc1,4.16%
8,O=C(Nc1cccc(CN2CCCN(Cc3cccc(Cl)c3)CC2)c1)c1ccc(Cl)c(Cl)c1,1.9%
9,COc1ccc2c(c1CCNCCCCNCCc1c(OC)ccc3c1CCCC3)CCCC2,61.4%
10,Cc1cc(O)c(-c2cccc(Oc3ccc(Cl)cc3)c2)c(C)n1,1.39%
11,Cc1ccc2[nH]c3c(NCCCN(C)C)ncnc3c2c1,-0.22%
12,COc1c(C2CCN(CCCCNC(=O)c3cc(-c4ccc(Cl)cc4)sc3C)CC2)ccc2c1CCCC2,2.22%
13,CCN1CCC(N(Cc2ccc(-c3ccc(C(F)(F)F)s3)cc2)C(=O)Cn2c(CCc3cccc(F)c3F)nc(=O)c3ccccc32)CC1,5.93%
14,CN(C)c1ccc(-c2nnc(Sc3ccc(C#N)c([N+](=O)[O-])c3)n2Cc2ccco2)cc1,2.83%
15,Cc1cc(C(=O)NCc2ccc(-c3c(C)noc3C)cc2)n(-c2ccc(Cl)cc2)n1,7.89%
16,Cc1ccoc1C(=O)Nc1cccc(-c2cccc(-c3nc4cc(C(F)(F)F)ccc4[nH]3)c2)c1,1.86%
17,O=C(Cc1ccc[n+]([O-])c1)Nc1cccc(-c2cccc(-c3nc4cc(F)ccc4[nH]3)c2)c1,1.76%
18,O=C(/C=C/c1cccc(Br)c1)NCCCCCN1CCC(c2c[nH]c3ccccc23)CC1,2.1%
19,COc1cccc2c(N/N=C/c3ccccc3[N+](=O)[O-])cc(C)nc12,0.03%
20,Cc1c2c(nn1-c1ccccc1)C(c1ccccc1)N(c1ccccc1)C2=O (stereo not given),0.43%
